Measurements reported in PubChem BioAssay AID602477 (National Center for Advancing Translational Sciences (NCATS), 2012).
Inconclusive results are not listed. Activity calls are given as the source filed them. The call rests on the fitted dose curve; in most records, active means well fitted activation curve with a large enough effect; inconclusive means small, poorly fitted or top-dose-only effect; inactive means no such curve, though single readings can be large or run the other way.

Experiment: FLuc inhibitory activity for the follow-up compounds in a cell-based assay to assess the activity of miR-21
Conditions: HeLa miR-21-FLuc reporter, luciferase luminescence, 48 h; series mostly up to 38.3 µM
Excerpt: NCGC Assay Overview: Firefly (Photinus pyralis) luciferase is one of the most commonly used transcriptional reporters. It is considered one of the more dynamically responsive reporters - that is, responsive to changes in reporter transcription - as it requires no post-translational modifications and is enzymatically active directly after protein synthesis (Wood, 1998). With no endogenous expression in mammalian cells and without the requirement of external excitation, it offers very little background signal, thus generally providing excellent signal to background for most assays. Previous profiling work to determine the prevalence of compounds that affect FLuc enzymatic activity (PubChem AID 411) identified that ~3% of the MLSMR library (then at ~72K) inhibited FLuc (Auld et al., 2008). […] Of the compounds identified in this profile that inhibited FLuc, 151 compounds were selected for further analysis, in an effort to better understand their mode of inhibiting FLuc. The assay described here was to determine the activity of the compounds in a cell-based firefly luciferase reporter gene assay originally designed to identify antagonists of miR-21. Compounds that inhibit miR-21 or compounds that stabilize FLuc intracellularly are identified as active compounds in the assay.
NCGC Assay Protocol Summary: Reagents: In-house detection reagent: 300mM Tris-HCl, 300mM Trizma base, 300mM MgCl, 1% Triton-X100, 5mM DTT, 500uM Coenzyme A trilithium salt (Sigma #C3019),450uM ATP (Sigma #A7699), 1mM D-luciferin sodium salt monohydrate (Biosynth #L8240) HeLa cells stably expressing firefly luciferase (FLuc) under the control of a CMV promoter (upstream) and a miR-21 binding sequence directly downstream of the gene. These cells endogenously express miR-21. Control compounds used were two known firefly luciferase inhibitors (3-(5-(3-chlorophenyl)-1,2,4-oxadiazol-3-yl)benzoic acid and 5-(2-fluorophenyl)-3-phenyl-1,2,4-oxadiazole), and DMSO. Assay Summary: 6uL of HeLa miR-21-FLuc cells in assay buffer (DMEM, Invitrogen #21063-029; 10% FBS, HyClone #SH30071.03) were dispensed at 2000cells/well (3.3 x 10^5 cells/mL) into Greiner solid-white TC-treated 1536-well plates using a Multidrop Combi (Thermo Fisher Scientific). Plates were incubated for one hour at 37 degree Celsius, 95% humidity, 5% CO2. These assay plates were then treated with 23nL of compound or DMSO using a Kalypsys pin tool, which allows for delivery of a 12-point titration of each compound to the assay plate, with a final compound concentration ranging from approximately ~38uM to 0.2nM. Assay plates were then incubated for 48 hours. After incubation, plates were allowed to come to RT for one hour prior to delivery of 3uL of 3X luciferase detection reagent. After a 15 minute incubation to allow for cell lysis, luciferase activity was measured using a ViewLux CCD imager (PerkinElmer), with an average exposure time of 2-12 seconds.

| Structure (SMILES) | Potency |
| --- | --- |
| c1ccc2sc(-c3ccc4c(c3)OCO4)nc2c1 | 0.225 µM (active) |
| CCOc1ccc2nc(NC(=O)c3ccccc3)sc2c1 | 0.1 µM (active) |
| COc1ccc2nc(NC(=O)CCc3ccc(OC)c(OC)c3)sc2c1 | 12.6 µM (active) |
| COc1cccc(OC)c1C(=O)Nc1cccc(C(=O)Nc2cccc(C(=O)O)c2)c1 | inactive |
| COc1ccc(C(=O)Nc2ccccc2-c2nc3ccccc3s2)c(OC)c1 | 22.5 µM (active) |
| O=C(Cc1ccccc1)Nc1ccccc1C(=O)Nc1ccc(C(=O)O)cc1 | inactive |
| CC(C)c1ccc(C(=O)Nc2ccc(-c3nc4ccccc4s3)c(Cl)c2)cc1 | 7.98 µM (active) |
| Cc1ccc(C(=O)O/N=C(\N)c2ccccn2)c(Cl)c1 | 0.0318 µM (active) |
| O=C(O)c1cccc(NC(=O)c2cccc(S(=O)(=O)Nc3cccc(F)c3)c2)c1 | inactive |
| O=C(Nc1ccccc1C(=O)O)c1cc(S(=O)(=O)Nc2ccccc2)ccc1Cl | inactive |
| O=C(O)c1cccc(NC(=O)c2cccc(S(=O)(=O)N3CCCCC3)c2)c1 | 14.2 µM (active) |
| COc1ccc2nc(NC(=O)c3cnccn3)sc2c1 | 0.2 µM (active) |
| O=C(Nc1ccccc1C(=O)O)c1cccc(NC(=O)c2ccc(Br)o2)c1 | inactive |
| O=C(Cc1ccccc1)Nc1ccc(C(=O)Nc2ccccc2C(=O)O)cc1 | inactive |
| Cc1c(NC(=O)c2cc(-n3cnnc3)ccc2Cl)cccc1-c1nc2ccccc2s1 | 2.83 µM (active) |
| COc1ccc2nc(NC(=O)c3ccc4ncsc4c3)sc2c1 | 2.83 µM (active) |
| CCOc1c(Cl)cc(C(=O)Nc2ccccc2C(=O)O)cc1Cl | 5.04 µM (active) |
| CN(C)S(=O)(=O)c1ccc(C(=O)Nc2cccc(C(=O)O)c2)cc1 | inactive |
| O=C(O)c1cccc(NC(=O)c2ccccc2NC(=O)c2ccccc2F)c1 | inactive |

| Structure (SMILES) | Potency |
| --- | --- |
| O=C(Nc1ccccc1-c1nc2ccccc2s1)c1ccc(Br)o1 | 22.5 µM (active) |
| O=C(Nc1ccc(Cl)cc1-c1nc2ccccc2s1)c1ccco1 | 20 µM (active) |
| Cc1c(NC(=O)C(C)(C)C)cccc1-c1nc2ccccc2s1 | 10 µM (active) |
| COc1ccc2nc(NC(=O)c3cccc(S(=O)(=O)N4CCOCC4)c3)sc2c1 | 7.11 µM (active) |
| CCOc1ccc(C(=O)Nc2ccccc2C(=O)O)cc1 | 1.13 µM (active) |
| COc1ccc2nc(NC(=O)c3cccs3)sc2c1 | 10 µM (active) |
| COc1ccc2nc(NC(=O)Cc3cccs3)sc2c1 | 2.83 µM (active) |
| O=C(Nc1ccccc1C(=O)O)c1ccc(NC(=O)C2CC2)cc1 | inactive |
| CCOc1ccc2nc(NC(=O)Cc3cccs3)sc2c1 | 3.56 µM (active) |
| O=C(Nc1ccccc1C(=O)O)c1cc(S(=O)(=O)NCc2ccccc2)ccc1Cl | inactive |
| Cc1ccc(C(=O)Nc2ccc(C(=O)O)cc2)cc1S(=O)(=O)NCc1ccccc1 | inactive |
| O=C(Nc1cccc(-c2nc3ccccc3s2)c1)C1=COCCO1 | 12.6 µM (active) |
| O=C(Nc1ccccc1C(=O)O)c1cccc(C(=O)Nc2ccccc2C(=O)O)c1 | inactive |
| Cc1ccc(C(=O)O/N=C(\N)c2ccccn2)cc1 | 0.2 µM (active) |
| Cc1c(NC(=O)c2cccs2)cccc1-c1nc2ccccc2s1 | 20 µM (active) |
| O=C(COC(=O)c1ccccc1[N+](=O)[O-])c1ccc2c(c1)OCO2 | 5.04 µM (active) |
| COc1cc(OC)cc(-c2nc3ccccc3s2)c1 | 3.56 µM (active) |
| O=C(O)c1cccc(NC(=O)c2ccc(S(=O)(=O)c3ccccc3)cc2)c1 | inactive |
| Nc1ccccc1-c1nc2ccccc2s1 | 3.18 µM (active) |
